This is a sample that favours compounds with a hit; in the whole collection about 1.3% have one here.
Keap1-Nrf2 PPI: Keap1-Nrf2 protein-protein interaction inhibitors, primary screen, biochemical, fluorescence polarization, single point | Kelch-like ECH-associated protein 1 (Homo sapiens), Q14145 | Keap1 Kelch-Nrf2 peptide fluorescence polarization, 1536-well | inhibition, % at 9.4 µM | 340,000 compounds, 0.15% hits; in the data active = inhibition above about 12%;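 note: human Keap1 Kelch domain with fluorescein labeled Nrf2 9mer peptide probe; 0% = neutral control wells and 100% = peptide positive control; higher means more block of Keap1 binding to Nrf2 peptide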
Target sequence (Q14145 whole entry, looked up, the tested form may be a part): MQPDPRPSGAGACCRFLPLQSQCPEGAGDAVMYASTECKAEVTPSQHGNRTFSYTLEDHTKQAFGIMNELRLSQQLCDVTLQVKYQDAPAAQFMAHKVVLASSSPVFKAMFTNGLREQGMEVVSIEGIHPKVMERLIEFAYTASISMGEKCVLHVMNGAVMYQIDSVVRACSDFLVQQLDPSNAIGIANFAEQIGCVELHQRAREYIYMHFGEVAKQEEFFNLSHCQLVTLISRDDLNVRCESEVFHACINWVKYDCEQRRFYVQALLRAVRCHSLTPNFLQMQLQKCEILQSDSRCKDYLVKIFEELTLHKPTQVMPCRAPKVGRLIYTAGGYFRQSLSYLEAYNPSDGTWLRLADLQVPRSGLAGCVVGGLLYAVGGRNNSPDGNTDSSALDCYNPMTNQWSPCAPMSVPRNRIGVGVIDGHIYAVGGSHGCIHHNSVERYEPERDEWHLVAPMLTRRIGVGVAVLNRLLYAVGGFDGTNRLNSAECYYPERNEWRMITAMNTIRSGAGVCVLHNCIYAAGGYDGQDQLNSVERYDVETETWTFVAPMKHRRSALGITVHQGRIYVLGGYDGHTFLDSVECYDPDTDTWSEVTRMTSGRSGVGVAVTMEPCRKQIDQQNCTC
BCLXL inh: inhibitors of human Bcl-xL, primary screen, biochemical, fluorescence polarization, HTS; Bcl-2-like protein 1 (Homo sapiens), Q07817; GST-Bcl-xL / FITC-Bim BH3 peptide fluorescence polarization; inhibition, % at 10.9 µM; 320,000 compounds, 0.7% hits; AID 2129, 2009;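 active = inhibition above the mean of all tested compounds plus 3 SD, cutoff set per campaign, cut at about 30% in these data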;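 note: 0% = DMSO wells and 100% = unlabeled Bim-BH3 peptide competitor; inhibitors lower millipolarization by displacing the labeled peptide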
C-LANA FP: inhibitors of KSHV C-LANA binding to DNA, primary screen, biochemical, fluorescence polarization, FAM-LBS DNA, MBP-C-LANA, single point | 340,000 compounds, 0.078% hits | inhibition, % at 9 µM | AID 504423, 2011 | Kaposi's sarcoma herpesvirus LANA C-terminal domain (residues 932-1162) DNA binding;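 active = highest replicate inhibition at or above 60% at 9 µM, even if other replicates fall short; inactive = all replicates below 60% inhibition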;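 note: 0% = neutral control wells and 100% = 4 µM acridine orange control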
E coli Lon inh: inhibitors of E. coli Lon protease, primary screen, biochemical, fluorescence polarization; inhibition, % at 7.94 µM; P0A9M0; purified E. coli Lon protease; 360,000 compounds, 0.42% hits; in the data active = inhibition above about 13%, passing the limit was not always enough;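 note: 0% = enzyme with probe and DMSO and 100% = no enzyme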
GLD-1 TGE inh: GLD-1/TGE RNA complex disruptors, primary screen, biochemical, fluorescence polarization | Female germline-specific tumor suppressor gld-1 (Caenorhabditis elegans), Q17339 | purified GLD-1 + fluorescein TGE RNA | inhibition, % at 5.96 µM | 320,000 compounds, 0.44% hits | AID 2280, 2010;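 active = percent inhibition above a per-plate cutoff, the plate mean of test compounds plus 3 SD, cut at about 30% in these data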;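 note: 0% = DMSO wells with GLD-1 and probe and 100% = wells lacking GLD-1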
MCL1-BIM inh: inhibitors of MCL1 binding to BIM-BH3, primary screen, biochemical, fluorescence polarization; inhibition, % at 10.9 µM; 320,000 compounds, 0.68% hits; Induced myeloid leukemia cell differentiation protein Mcl-1 (Homo sapiens), Q07820; GST-MCL1 / FITC-Bim-BH3 fluorescence polarization;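 active = inhibition above the mean inhibition of all tested compounds plus 3 SD, set per campaign, cut at about 40% in these data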;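 note: 0% = DMSO wells and 100% = unlabeled Bim-BH3 peptide control; higher means more loss of mP so more displacement of Bim peptide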
Bcl-xL conf: Bcl-xL inhibitors blocking Bim BH3 binding, confirmation, counter-screen for MCL1 inhibitor project, biochemical, fluorescence polarization | shares compounds with MCL1-BIM inh | GST-Bcl-xL / FITC-Bim BH3 peptide FP binding | inhibition, % at 10.9 µM | 1,700 compounds, 54% hits;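 active = inhibition above a cutoff equal to the mean inhibition of all tested compounds plus 3 SD, cut at about 30% in these data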;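 note: 0% = DMSO wells and 100% = unlabeled Bim BH3 control peptide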
MCL1 BIM confirm: inhibitors of MCL1 binding to BIM-BH3, confirmation, biochemical, fluorescence polarization, triplicate; shares compounds with MCL1-BIM inh; GST-MCL1 / FITC-Bim-BH3 fluorescence polarization; inhibition, % at 10.9 µM; 1,700 compounds, 61% hits; AID 2168, 2009;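 active = inhibition above the average of all tested compounds plus 3 SD, cut at about 40% in these data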;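 note: 0% = DMSO wells and 100% = unlabeled Bim-BH3 control peptide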
Starred values were filed as active, the others as inactive; . = no result shown; + = active, no number.

SMILES	Keap1-Nrf2 PPI	BCLXL inh	C-LANA FP	E coli Lon inh	GLD-1 TGE inh	MCL1-BIM inh	Bcl-xL conf	MCL1 BIM confirm
Cc1ccc(C)c(Cn2c(=O)n(CCCC(=O)NCc3ccco3)c(=O)c3ccccc32)c1	3.6	5.6	0.7	0.6	2.0	-2.8	.	.
COc1ccc(/C=C/C(=O)NC(=S)Nc2cc([N+](=O)[O-])ccc2O)cc1OC	-4.9	6.5	1.3	5.4	0.4	41.1*	15.4	28.3
CCc1cccc(C)c1NC(=O)c1ccccc1	-2.2	-0.6	0.8	-0.9	6.3	-1.4	.	.
COc1ccc(C(=O)NCCc2ccc(C(F)(F)F)cc2)cc1S(=O)(=O)N1CCOCC1	0.9	3.8	-2.0	16.3	0.5	-0.2	.	.
NC1=CC(=O)c2cccc3cccc1c23	.	175.5*	.	.	117.8*	+	155.9*	188.3*
COc1cc(/C=C2\SC(=S)N(c3cccnc3)C2=O)ccc1O	1.0	12.1	-2.7	-18.9	-16.0	59.8*	21.4	44.3*
O=c1oc2c3c4c(cc2c(C(F)(F)F)c1CCN1CCOCC1)CCCN4CCC3	0.1	107.3*	6.0	-11.5	65.3*	121.6*	107.4*	115.6*
O=C(NC(=S)Nc1cccc2c(O)cccc12)c1ccccc1[N+](=O)[O-]	-6.8	30.9*	-0.2	4.4	-1.9	48.4*	27.3	26.6
COC(=O)c1cc(C(=O)OCC(=O)NCc2cccs2)cc([N+](=O)[O-])c1	-2.5	0.5	-0.7	-3.8	2.7	0.3	.	.
CC(C)Cc1nnc(NC(=O)CCC(=O)N2CCN(Cc3ccccc3)CC2)s1	1.5	-1.9	-0.3	-3.5	1.3	4.3	.	.
CCCc1nc(SCC(=O)N2CCC(C)CC2)c2c(=O)n(C)c(=O)n(C)c2n1	0.3	5.2	2.0	3.8	4.3	0.8	.	.
CCCc1nc(SC2CCCC2)c2c(=O)n(C)c(=O)n(C)c2n1	-1.7	0.9	2.1	5.3	3.3	+	4.1	5.4
CC(C)(C)OC(=O)NCCCCC1=CC2=CC(=O)C(C)(OC(=O)c3cnc4ccccc4n3)C(=O)C2=CO1 (stereo unspecified)	.	59.2*	.	.	89.4*	58.1*	38.9*	52.2*
CCn1c(CNc2ccc(Cl)cc2)nnc1SCc1ccccc1	0.1	7.3	1.6	-12.2	3.0	0.8	.	.
COc1ccc(N2C(=O)C(CC(=O)O)S/C2=N\N=C\c2cccs2)cc1 (stereo unspecified)	-2.3	-2.2	1.1	6.6	-4.4	-10.7	.	.
CC(=O)N1Cc2cc(C(=O)NCC(F)(F)F)nc(-c3cccc(-c4cc5ccccc5o4)c3)c2[C@@H]1CCO	.	.	.	2.1	.	.	.	.
Cc1cc(C(=O)O)ccc1-n1c(C)ccc1C	.	46.5*	.	.	26.2	97.9*	89.4*	140.7*
O=C(c1nc2ccc(Cl)cn2c1CN1CCC[C@H]1CO)N1CCCCCCC1	2.1	60.5*	12.6	12.0	25.5	65.9*	55.1*	68.6*
COc1cc(C(=O)NCCOc2cc(C)cc(C)c2)c(Br)c(OC)c1OC	0.5	6.9	-0.2	3.6	-1.1	7.9	.	.
CC1(OC(=O)c2ccc(Cl)nc2)C(=O)C=C2C=C(C3CC3)OC=C2C1=O (stereo unspecified)	.	73.7*	.	.	75.6*	87.0*	83.2*	121.5*
Nc1cc2c(cc1[N+](=O)[O-])OCO2	-1.0	10.2	1.1	-1.8	-0.9	43.9*	41.2*	78.0*
COC(=O)CCCC1=CC2=CC(=O)C(C)(OC(=O)c3ccc(Cl)nc3)C(=O)C2=CO1 (stereo unspecified)	.	54.5*	.	.	57.4*	66.1*	46.0*	69.4*
COC(=O)CCCC1=CC2=CC(=O)C(C)(OC(=O)c3cccs3)C(=O)C2=CO1 (stereo unspecified)	.	104.8*	.	.	93.3*	121.5*	52.7*	69.1*
CC1(C(=O)Nc2ccc3c(c2)OCCO3)CCC(=O)N1CCOc1ccccc1 (stereo unspecified)	.	.	.	-8.4	.	.	.	.
O=C(c1ccc(COc2ccccc2Br)cc1)N1CCCCCC1	2.9	0.1	-1.2	-1.1	3.1	-1.7	.	.
SMILES	Keap1-Nrf2 PPI	BCLXL inh	C-LANA FP	E coli Lon inh	GLD-1 TGE inh	MCL1-BIM inh	Bcl-xL conf	MCL1 BIM confirm
O=C(CN1C(=O)c2ccccc2S1(=O)=O)N1CCN(c2ccccc2)CC1	-2.4	1.7	-0.8	1.7	5.8	1.5	.	.
O=S(=O)(CCc1nc2ccccc2[nH]1)c1ccc(Br)cc1	1.1	4.0	1.5	0.6	-8.6	11.0	.	.
O=C(O)c1ccccc1/C=N/NC(=O)c1cc(-c2ccco2)nc2ccccc12	2.7	25.1	8.0	-10.9	3.3	64.3*	41.5*	90.6*
CC(=O)Nc1cncc(-c2cccc(S(C)(=O)=O)c2)n1	.	.	.	6.0	.	.	.	.
CCCCn1c(N)c(N(CC(C)C)C(=O)Cc2ccc(S(=O)(=O)N3CCOCC3)s2)c(=O)[nH]c1=O	-38.9	.	22.9	-160.2	.	.	.	.
CCCCCC(=O)NC(=S)Nc1ccc2oc(=O)ccc2c1	0.3	5.0	-0.4	3.8	-2.3	2.9	.	.
CC(C)(C)c1cc(C(=O)O)n[nH]1	2.1	1.9	-0.1	-8.3	-1.0	47.6*	1.9	14.3
C/C(=N/NC(=O)c1cc2ccccc2cc1O)C1C(=O)c2ccccc2C1=O	-5.0	13.5	1.6	-5.1	0.3	40.9*	7.1	41.2*
CCCC1Nc2ccc(C(=O)O)cc2C2C=CCC12 (stereo unspecified)	2.0	48.9*	43.1	12.5	23.3	87.4*	4.0	2.7
COc1c(-c2ccc(O)cc2)oc2cc(O)cc(O)c2c1=O	-2.7	8.8	8.1	4.3	4.0	43.1*	22.8	85.5*
Cc1nc2[nH]c(=S)[nH]c(=O)c2nc1C	-2.5	.	1.7	4.4	.	.	.	.
Cc1ccc(S(=O)(=O)Cn2nnnc2C(CC(C)C)N2CCN(C3CCCC3)CC2)cc1 (stereo unspecified)	-2.8	4.1	0.5	2.0	-2.4	1.1	.	.
CCCCC1=CC2=CC(=O)C(C)(OC(=O)CCC(=O)OC)C(=O)C2=CO1 (stereo unspecified)	.	41.7*	.	.	54.0*	61.9*	15.5	50.5*
CCc1ccc(NC(=O)N(CCN2CCOCC2)Cc2ccc3c(c2)CCCN3CC)cc1	-0.5	23.8	-0.1	0.2	1.0	22.8	.	.
CC1=C(C(=O)OCC2CCCO2)C(c2ccc(F)cc2)NC(=O)N1 (stereo unspecified)	-1.2	5.6	-1.0	-8.2	4.1	-3.2	.	.
CCN1CCN(c2cc(N3CCN(C(=O)c4ccco4)CC3)c3c4c(onc24)-c2ccccc2C3=O)CC1	-24.1	91.7*	-23.5	9.5	18.6	102.8*	52.1*	19.8

Screening results from PubChem BioAssay.
